Potency and max response data for 25 compounds are collected here from PubChem BioAssay (Tox21).

Assay [1] is described as follows: qHTS RealTime-Glo MT Cell Viability Assay in HEK293 cells - 16 hour (AID 1224872). Note: nearly all actives have a fitted effect of over 50% in size. Note: potency is the fitted concentration of half-maximal effect. The gist of the method: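 Cells + reagent dispensed (600 cells/well, HEK293) → 5 h at 37 C/5% CO2 → 23 nL compound in DMSO pinned → 40 h at 37 C → luminescence read at 0, 8, 16, 24, 32, 40 h.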
(In general: In qHTS, concentration-response curves come from the screen itself.)

Assay [2] can be described thus: qHTS RealTime-Glo MT Cell Viability Assay in HepG2 cells - 8 hour (AID 1224873). Note: nearly all actives have a fitted effect of over 55% in size. The method in brief: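 HepG2 cells (600/well) mixed with RealTime-Glo MT reagent, settled 5 h at 37 C/5% CO2 before compound addition. Nonlytic NanoLuc luminescence from viable-cell prosubstrate reduction read repeatedly during 40 h treatment at 37 C.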
A short description of assay [3]: qHTS RealTime-Glo MT Cell Viability Assay in HEK293 cells - 40 hour (AID 1224874). Note: nearly all actives have a fitted effect of over 50% in size. Note: potency is the fitted concentration of half-maximal effect. Conditions: RealTime-Glo luminescence; max response: stronger effect = lower value. The method in brief:
(§1)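 Kinetic, non-lysing viability readout. Seed HEK293 (600/well) with reagent, incubate 5 h at 37 C/5% CO2, pin 23 nL compound in DMSO, incubate at 37 C, read luminescence at 0, 8, 16, 24, 32, 40 h.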

The nature of assay [4]: qHTS RealTime-Glo MT Cell Viability Assay in HepG2 cells - 32 hour (AID 1224877). Note: nearly all actives have a fitted effect of over 55% in size. Note: potency is the fitted concentration of half-maximal effect. The method in brief: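 Real-time, nonlytic viability: 600 HepG2 cells/well mixed with NanoLuc enzyme plus prosubstrate; 5 h settle, compound (DMSO) added by pintool; luminescence monitored over 40 h at 37 C.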
Assay [5] in a line: qHTS RealTime-Glo MT Cell Viability Assay in HEK293 cells - 0 hour (AID 1224880). Note: top concentration of the series differs between compounds; nearly all actives have a fitted effect of over 45% in size. The method in brief: as §1
Assay [6] is described as follows: A CellTox Green Cytotoxicity Assay to monitor cytotoxicity in HEK293 cells - 24 hour (AID 1224875). Note: nearly all actives have a fitted effect of over 45% in size. Note: potency is the fitted concentration of half-maximal effect. The method in brief: (§2)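 Real-time, in one plate: 600 HEK293 cells/well with dead-cell DNA dye, pinned compound after 5 h, 37 C incubation over 40 h; viable cells give no appreciable fluorescence.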
Assay [7] can be described thus: A CellTox Green Cytotoxicity Assay to monitor cytotoxicity in HepG2 cells - 24 hour (AID 1224878). Note: nearly all actives have a fitted effect of over 45% in size. Note: potency is the fitted concentration of half-maximal effect. The gist of the method:
(§3)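 Cytotoxicity was tracked as dead-cell DNA fluorescence in HepG2 cells treated with test compounds at 37 C; each time-point value comes from one kinetic series spanning 0, 8, 16, 24, 32 and 40 h.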

The nature of assay [8]: A CellTox Green Cytotoxicity Assay to monitor cytotoxicity in HepG2 cells - 40 hour (AID 1224879). Note: nearly all actives have a fitted effect of over 40% in size. Note: potency is the fitted concentration of half-maximal effect. The gist of the method: as §3
The nature of assay [9]: A CellTox Green Cytotoxicity Assay to monitor cytotoxicity in HEK293 cells - 32 hour (AID 1224881). Note: nearly all actives have a fitted effect of over 40% in size. Note: potency is the fitted concentration of half-maximal effect. The method in brief: as §2
Assay [10] can be described thus: A CellTox Green Cytotoxicity Assay to monitor cytotoxicity in HepG2 cells - 16 hour (AID 1224876). Note: nearly all actives have a fitted effect of over 45% in size. Note: potency is the fitted concentration of half-maximal effect. The method in brief:
as §3

Several values for one entry are separate records, joined by “and”; a condition that tells them apart may be missing. Equal values may be shown once. Results filed as inconclusive are left out. More than one record can exist for a structure, and the calls need not agree. Activity calls are given as the source filed them. Calls come from the whole dose curve; as a rule, active = well fitted curve in the direction sought with a large enough effect in the repeat runs; inconclusive = weak or mixed curves; inactive = no such curve, though single readings can be large; an effect the other way counts as inactive or inconclusive.
% is set by controls: 0 for no effect and ±100 for the full control effect.

For `O=C(Oc1ccccc1)c1cccc(C(=O)Oc2ccccc2)c1`, the Potency entry in [1], in assay [2], in assay [4] and in assay [5] was “inactive” each time. Further, the max response in assay [3] was 5.48% (inactive).

`Clc1cc(Cl)c(-c2c(Cl)c(Cl)cc(Cl)c2Cl)cc1Cl`: the Potency result in [1], in assay [2], in assay [6], in assay [4], in assay [7] and in [8] was “inactive” throughout. Further, the Potency entry in assay [5] and in assay [9] was “inactive” throughout.

Turning to `CCCCCCC(C)OC(=O)COc1nc(F)c(Cl)c(N)c1Cl` (centres undefined), the Potency entry in assay [1], in assay [2], in assay [4] and in assay [5] was “inactive” in each case. The max response in assay [3] is -20.4% (inactive).

Turning to `COc1ccccc1OCCNCC(O)COc1cccc2[nH]c3ccccc3c12` (centres undefined), the Potency in assay [1] was 16.9 µM (active); in assay [3], 10.7 µM (active); in assay [10] it was 23.9 µM (active); in assay [4], 23.9 µM (active); in [8] it was 23.9 µM (active). For the same compound, the Potency result in assay [6] and in assay [5] was “inactive” throughout.

For `CS(C)(=O)=O`, the Potency result in assay [1], in [2], in [4], in assay [8] and in [5] was “inactive” each time. Moreover, the max response in [3] was -3.02% (inactive). Besides, the Potency in [9] is 19.5 µM (active).

For the compound `CC1(C)COCN1`, the Potency result in [1], in assay [2], in assay [4], in [7], in assay [8] and in [5] was “inactive” each time. Moreover, the max response in [3] was -0.12% (inactive).

Consider `CCN(CC)CCCN(c1ccccc1)C1Cc2ccccc2C1`, for which the Potency result in assay [1], in assay [2], in assay [6] and in assay [9] was “inactive” in each case. The Potency in assay [7] and in assay [8] was 23.9 µM (active) in each case.

As to `CCc1ccc(O)c(C(C)(C)C)c1`, the Potency entry in [1], in [4] and in assay [5] was “inactive” each time. Further, the max response in assay [3] is -13.3% (inactive). The Potency is 43.6 µM (active) in [6]; 43.6 µM (active) in assay [10]; 38.9 µM (active) in assay [7]; 38.9 µM (active) in assay [8]; 38.9 µM (active) in assay [9].

In the case of `CCCCCCCCC(C)=O`, the Potency entry in assay [1], in assay [2], in assay [4], in assay [7], in [8] and in assay [5] was “inactive” each time. In [9], the Potency result is “inactive”. Also, in assay [3], the max response is 9.37% (inactive).

`CC1CCCCN1CCCOC(=O)c1ccc(OC2CCCCC2)cc1` (centres undefined): the Potency in assay [1] is 15.1 µM (active); in assay [3], 21.3 µM (active); in assay [7], 26.8 µM (active); in assay [8], 26.8 µM (active). Further, the Potency entry in [2] and in assay [5] was “inactive” throughout.

On to `CCCN(CCc1cccs1)[C@H]1CCc2c(O)cccc2C1`, for which the Potency in assay [1] is 15.1 µM (active); in assay [3], 21.3 µM (active); in [8], 23.9 µM (active). For the same compound, the Potency result in assay [2], in assay [4] and in assay [5] was “inactive” in each case.

In the case of `C1CC(COCC2CO2)CCC1COCC1CO1` (centres undefined), the Potency entry in [1], in assay [2], in assay [6], in assay [10], in [4] and in assay [7] was “inactive” throughout. Further, the Potency result in assay [8], in [5] and in assay [9] was “inactive” in each case.

As for `C=C(c1ccc(C(=O)O)cc1)c1cc2c(cc1C)C(C)(C)CCC2(C)C`, the Potency result in [1], in assay [2], in [4] and in [5] was “inactive” throughout. Besides, the Potency was 38.9 µM (active) in assay [7]; 49 µM (active) and 23.9 µM (active) in assay [8]; 30.9 µM (active) and inactive in [9].

On to `CC=O`, for which the Potency in assay [1] was 4.57 µM (active); in assay [3], 0.324 µM (active); in assay [6] it was 57.5 µM (active); in assay [10], 57.5 µM (active); in [4], 45.7 µM (active); in assay [7], 45.7 µM (active). Moreover, the Potency in [8] is 25.7 µM (active); in assay [9], 51.3 µM (active). Also, the Potency entry in assay [5] is “inactive”.

As for `Cc1occc1SSc1ccoc1C`, the Potency entry in assay [1], in [2], in assay [4] and in assay [5] was “inactive” in each case. Moreover, the max response in [3] is -28.3% (inactive). Also, the Potency in assay [8] and in [9] was 54.9 µM (active) each time.

On to `CCN(CC)CCOC(=O)C1(C2CCCCC2)CCCCC1`, for which the Potency was 21.3 µM (active) in assay [1]; 23.9 µM (active) in assay [6]; 23.9 µM (active) in [10]; 23.9 µM (active) in assay [7]; 23.9 µM (active) in assay [8]; 23.9 µM (active) in assay [9]. The Potency result in assay [2] and in [4] was “inactive” throughout.

In the case of `CC(CN(C)C)CN1c2ccccc2CCc2ccccc21` (centres undefined), the Potency entry in [1], in assay [2], in assay [6], in assay [5] and in assay [9] was “inactive” throughout. In [8], the Potency was 23.9 µM (active).

As for `COc1ccc(-n2nc(CCC(=O)N(C)O)cc2-c2ccc(Cl)cc2)cc1`, the Potency entry in [1], in [2], in assay [6], in [10], in assay [5] and in assay [9] was “inactive” each time.

`Cc1cc2c(C(C)C)c(O)c(O)c(C=O)c2c(O)c1-c1c(C)cc2c(C(C)C)c(O)c(O)c(C=O)c2c1O`: the Potency in assay [1] was 19 µM (active); in assay [3] it was 8.49 µM (active); in assay [6] it was 19 µM (active); in assay [4], 21.3 µM (active); in assay [8] it was 26.8 µM (active); in assay [9] it was 21.3 µM (active). The Potency result in [10] and in assay [5] was “inactive” each time.

Turning to `CC(=O)OC(OC(C)=O)c1ccc([N+](=O)[O-])o1`, the figures for the Potency in assay [1], in [3] and in [8] were 44.4 µM (active), 44.4 µM (active) and 49.8 µM (active), respectively. The Potency result in assay [5] is “inactive”.

Turning to `CCCCCCOc1ccc(O)cc1`, the Potency is 0.0617 µM (active) in assay [1], 0.0776 µM (active) in [3] and 19.5 µM (active) in assay [9]. Further, the Potency result in assay [5] is “inactive”.

`NC1(c2ccc(-c3nc4ccn5c(=O)[nH]nc5c4cc3-c3ccccc3)cc2)CCC1`: the Potency was 6.01 µM (active) in assay [1], 1.07 µM (active) in assay [3] and 26.8 µM (active) in assay [8]. For the same compound, the Potency entry in assay [5] is “inactive”.

On to `CCN(CC)CCNc1ccc(CO)c2sc3ccccc3c(=O)c12`, for which the Potency was 16.9 µM (active) in [1]; 16.9 µM (active) in assay [3]; 16.9 µM (active) in assay [10]; 23.9 µM (active) in [4]; 16.9 µM (active) in assay [7]; 13.4 µM (active) in assay [8]. The Potency result in assay [5] and in [9] was “inactive” throughout.

As to `O=C1NCCN1CCN1CCC(c2cn(-c3ccc(F)cc3)c3ccc(Cl)cc23)CC1`, the Potency in assay [1] is 23.9 µM (active); in assay [3], 12 µM (active); in assay [6], 23.9 µM (active); in assay [4], 26.8 µM (active); in assay [7], 26.8 µM (active); in assay [8], 26.8 µM (active). The Potency in assay [9] was 23.9 µM (active). In addition, the Potency entry in [5] was “inactive”.

With `COC(=O)C1=C(C)NC(C)=C(C(=O)OCCCN2CCC(c3ccccc3)(c3ccccc3)CC2)C1c1cccc([N+](=O)[O-])c1` (centres undefined), the Potency in [1] was 9.52 µM (active); in assay [3], 10.7 µM (active). Further, the Potency result in [6], in assay [10], in assay [7], in assay [5] and in [9] was “inactive” in each case.
